This is an account of results in PubChem BioAssay AID2685 (National Center for Advancing Translational Sciences (NCATS), 2010).

About 2,100 (0.66%) of roughly 320,000 compounds were called active. Roughly 53% stayed inconclusive and do not appear here. Calls follow the shape of the dose curve; as a rule, active = well fitted inhibition curve with a large enough effect in the signal ratio, with a control signal flat (not every such curve was filed as active); inconclusive = small, poorly fitted or top-dose-only effect, or effect the other way, or a change in a side signal; inactive = flat fitted curve, though single readings scatter; the % refers to the signal ratio. The entries come from a sample that favours actives as a whole.
Potency is read from the fitted curve at half-maximal effect.

This experiment is described as follows: qHTS Assay for Lipid Storage Modulators in Drosophila S3 Cells.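 As to cell number change: cells counted by Cell Tracker Red CMTPX staining in the red channel.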 As to lipid storage change, negative = inhibition: % is scaled to controls: 0 for no effect and ±100 for the full control effect. The conditions noted are these: BODIPY lipid droplet fluorescence, 18-24 h, cells fed with added oleic acid; cell number change: measured here: cell count max response; series mostly up to 46.1 µM; lipid storage change, negative = inhibition: at the top concentration. A digest of the protocol: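 Drosophila S3 cells loaded with oleic acid (400 uM, as added) and compounds at several concentrations; lipid droplets imaged by 488-nm laser-scanning cytometry, 500–530 nm intensity and object ratio to cell channel. Percent activity normalized to 20 uM Triacsin C.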
For the molecule `Cc1ccc(N(CC(=O)NC2CCCCC2)S(=O)(=O)c2c(C)nn(C)c2C)cc1`, the result was inactive and the cell number change turned out to be 5.73%.

With `CN(C)S(=O)(=O)c1ccc(C(=O)NCCOc2ccccc2)cc1`, the “lipid storage change, negative = inhibition” value is -16.1% (inactive) and the cell number change was found to be -3.57%.

On to `COc1ccc(C(NC(=O)CNC(C)=O)C(=O)Nc2ccc3c(c2)OCCO3)cc1` (configuration not stated), for which the outcome was inactive and the cell number change was 8.96%.

As for `O=C(NCCNC1CCCCC1)c1ccco1`, the “lipid storage change, negative = inhibition” value was 10.1% (inactive) and the cell number change is 17.5%.

With `CCc1cc(=O)oc2c(C)c(OC(C)C(=O)N3CCC[C@@H]3C(=O)O)ccc12` (some centres not stated), the “lipid storage change, negative = inhibition” value was -7.03% (inactive) and the cell number change is 15.4%.

For `COc1ccc2c(c1)sc1nc(=O)ccn12`, the “lipid storage change, negative = inhibition” value is -19.5% (inactive) and the cell number change worked out at 21.5%.

Turning to `Cc1cc(C)cc(N(CC(=O)O)S(=O)(=O)c2c(C)noc2C)c1`, the Potency is 23.1 µM (active) and the cell number change was 2.34%.

In the case of `CCc1nc2ccc(C(=O)NCCc3ccco3)cc2nc1CC`, the Potency was 6.51 µM (active) and the cell number change is 5.81%.

Consider `Cc1ccc(N2C(=O)C(Cl)=C(N3CCOCC3)C2=O)c(C)c1`, for which the “lipid storage change, negative = inhibition” value was 8.98% (inactive) and the cell number change is -6.56%.

For `Cc1ccc(CSCCNC(=O)CSCc2ccc([N+](=O)[O-])cc2)cc1`, the outcome was inactive.

For `N/C(=N\OC(=O)c1cc([N+](=O)[O-])ccc1Cl)c1cccnc1`, the result was inactive and the cell number change amounted to -8.86%.

`CCNC(=S)N1CCc2cc(OC)c(OC)cc2C1COc1ccc(OC)cc1` (configuration not stated): the “lipid storage change, negative = inhibition” value was 6.83% (inactive) and the cell number change is -7.02%.

As for `COc1cccc(C2/C(=C(/O)c3ccc(F)cc3)C(=O)C(=O)N2CCN(C)C)c1` (configuration not stated), the “lipid storage change, negative = inhibition” value is 0.584% (inactive) and the cell number change is 5.93%.

On to `COc1ccc2nc(N3C(=O)/C(=C/c4ccc(Cl)cc4)NC3=S)sc2c1`, for which the “lipid storage change, negative = inhibition” value is 23.2% (inactive) and the cell number change was 28.8%.

On to `Cc1ccc(-c2nnc(SCC(=O)Nc3nccs3)n2N)cc1`, for which the “lipid storage change, negative = inhibition” value is -7.51% (inactive) and the cell number change is -14.7%.

As to `COc1cccc2oc3cc(C#Cc4ccccn4)ccc3c(=O)c12`, the Potency was 18.4 µM (active) and the cell number change was -23%.

Take `CCOc1cc(/C=N\NC(=O)OC)ccc1OC(=O)c1ccco1`: the “lipid storage change, negative = inhibition” value is 5.55% (inactive) and the cell number change came out at 10.8%.

With `COc1ccc(/C=C2\SC(=Nc3ccccc3OC)NC2=O)cc1`, the “lipid storage change, negative = inhibition” value is 13% (inactive) and the cell number change was -11.5%.

As to `CC(NC(=O)C1CCCN1S(=O)(=O)c1ccccc1)c1ccccc1` (configuration not stated), the result was inactive and the cell number change was 4.49%.

Regarding `COc1ccc(CNC(=O)CCn2c(=O)c3cccn3c3ccc(F)cc32)cc1`, the Potency is 5.8 µM (active) and the cell number change was -3.83%.

As to `COc1ccc(-c2cc(CCCC(=O)NCCc3cc(OC)ccc3OC)no2)cc1`, the “lipid storage change, negative = inhibition” value is -25.3% (inactive) and the cell number change is 4.57%.

Take `CCCc1c(O)c2ccccc2[nH]c1=O`: the call was inactive and the cell number change was 3.83%.

As for `Cc1nc(=O)c(-c2ccccc2)c(C)n1-c1ccc(O)cc1`, the “lipid storage change, negative = inhibition” value is -123% (inactive) and the cell number change is 0.899%.

`CS(=O)(=O)c1ccc(C(=O)NC2CCCCC2)cc1`: the “lipid storage change, negative = inhibition” value was 19.9% (inactive) and the cell number change is 6.12%.

In the case of `CC(NC(=O)CN1c2cccc3cccc(c23)S1(=O)=O)c1ccc(S(N)(=O)=O)cc1` (configuration not stated), the “lipid storage change, negative = inhibition” value is 24.5% (inactive) and the cell number change came to 20.8%.

As to `O=C(NCC1CC1)c1onc(CSc2nc3ccccc3[nH]2)c1C(=O)NCC1CC1`, the Potency was 11.6 µM (active) and the cell number change worked out at -10.5%.

For the molecule `Cc1cc(C)c(C)c(S(=O)(=O)N[C@@H](C)C(=O)OCC(N)=O)c1C`, the “lipid storage change, negative = inhibition” value is -8.61% (inactive) and the cell number change is -24.5%.

Turning to `Cc1cc(C)nc(/N=C(\NC(=O)C(C)(C)C)Nc2ccccc2)n1`, the “lipid storage change, negative = inhibition” value is 16.5% (inactive) and the cell number change is 7.69%.

Regarding `COc1ccc(Br)cc1CN(C)C(=O)c1ccc2c(c1)NC(=O)C(C)S2` (configuration not stated), the outcome was inactive.

Turning to `CCCc1c(O)nc(SCC(=O)O)[nH]c1=O`, the call was inactive and the cell number change was -0.742%.

With `CCc1ccc(Nc2cnn(C34CC5CC(CC(CC(=O)O)(C5)C3)C4)c(=O)c2Cl)cc1`, the “lipid storage change, negative = inhibition” value is 7.65% (inactive) and the cell number change was found to be 8.4%.

As for `Cc1cc(NC(=O)Cn2nc3c(cc2=O)CCCC3)ccc1Br`, the “lipid storage change, negative = inhibition” value is 24.1% (inactive) and the cell number change was 19.1%.

`Cc1ccc(S(=O)(=O)NCC(=O)OCc2cc(=O)oc3c(C)c(C)ccc23)cc1C`: the “lipid storage change, negative = inhibition” value was 13.6% (inactive) and the cell number change was 11.5%.

As to `O=C(CSc1nnc(NC(=O)c2ccccc2)s1)NC1CCCC1`, the result was inactive and the cell number change was -5.42%.

As to `CCOc1ccc(S(=O)(=O)NCCc2cn3ccccc3n2)cc1`, the “lipid storage change, negative = inhibition” value was 13.3% (inactive) and the cell number change is 6.49%.

Regarding `COC(=O)c1cccc(NC(=O)NC(=O)c2ccccc2Cl)c1`, the “lipid storage change, negative = inhibition” value is -0.414% (inactive) and the cell number change is -8.19%.

Take `S=C(NCCc1ccccc1)N1CCn2cccc2C1c1cccnc1` (configuration not stated): the “lipid storage change, negative = inhibition” value was -3.98% (inactive) and the cell number change is -24.1%.

On to `COc1ccc2[nH]cc(CCNC(=O)Cc3ccc(F)cc3)c2c1`, for which the molecule was classed as inactive.

Regarding `NS(=O)(=O)c1ccc(CNC(=S)NC2CCCCC2)cc1`, the “lipid storage change, negative = inhibition” value was -3.85% (inactive) and the cell number change worked out at -8.89%.

Consider `CCCNc1nc2c(c(=O)n(C)c(=O)n2C)n1CCCc1ccccc1`, for which the “lipid storage change, negative = inhibition” value was -32.8% (inactive) and the cell number change stood at -29.8%.

`CC(=O)Nc1ccc(Nc2nc(-c3sc(NC(C)=O)nc3C)cs2)cc1`: the Potency is 20.6 µM (active) and the cell number change was found to be -25.9%.

Take `CC(=O)N/N=C(\C)CC(=O)Nc1cccc(C(F)(F)F)c1`: the “lipid storage change, negative = inhibition” value was -3.97% (inactive) and the cell number change was found to be 5.44%.

With `O=C(Cc1ccc(S(=O)(=O)N2CCOCC2)s1)Nc1ccc2c(c1)CCC2`, the “lipid storage change, negative = inhibition” value is -2.06% (inactive) and the cell number change was -23.1%.

As to `CCN1C(=O)[C@@H]2[C@@H](c3ccc(-c4ccc(OC)cc4)c(OC)c3)N3CCCC[C@@]3(C(=O)OC)[C@@H]2C1=O`, the Potency is 9.2 µM (active) and the cell number change was 24.8%.

Regarding `O=C(Cn1cc[n+](CC(=O)c2ccc(Cl)cc2Cl)c1)c1ccc(Cl)cc1Cl`, the “lipid storage change, negative = inhibition” value was 16.6% (inactive) and the cell number change was -3.27%.

As to `Cc1ccc(N/C(CSC(N)=O)=N/S(=O)(=O)c2ccccc2)cc1`, the Potency was 16.4 µM (active).

Regarding `COc1ccc(NC(=O)CCC(=O)OC(C(=O)c2ccccc2)c2ccccc2)cc1` (configuration not stated), the “lipid storage change, negative = inhibition” value was -9.84% (inactive) and the cell number change is -23.4%.

For the molecule `CN1/C(=C\C(=O)Nc2ccc(F)cc2)C(C)(C)c2ccccc21`, the “lipid storage change, negative = inhibition” value is -15.1% (inactive) and the cell number change was -24.5%.

For `COc1ccc(/C=C2\SC(=S)N(N3CCOCC3)C2=O)c(OC)c1`, the “lipid storage change, negative = inhibition” value was 18% (inactive) and the cell number change was 7.5%.

Regarding `CC(C(=O)N1CCc2ccccc21)N1CCN(Cc2ccc(Cl)cc2)CC1` (configuration not stated), the molecule was classed as inactive and the cell number change amounted to -3.17%.

As to `O=C(O)c1c(Cl)cccc1Cl`, the “lipid storage change, negative = inhibition” value was 3.03% (inactive) and the cell number change was 4.08%.

Turning to `Nc1nonc1-n1nnc(C(=O)N/N=C/c2cccc(Cl)c2Cl)c1CN1CCCC1`, the molecule was classed as inactive and the cell number change came out at 16.7%.

As to `COc1cccc(/C=C/C(=O)OCC(=O)c2c[nH]c3ccccc23)c1`, the Potency was 9.2 µM (active) and the cell number change is -14.3%.

Turning to `Cc1cccc([C@@H]2[C@@H]3C(=O)N(Cc4ccccc4)C(=O)[C@@H]3[C@]3(C)C(=O)N(c4ccc(Br)cc4)C(=O)N23)c1`, the Potency is 2.31 µM (active) and the cell number change was 17.2%.

For `O=C(CNC(=O)c1ccco1)OCC(=O)c1ccc(Cl)cc1`, the molecule was classed as inactive and the cell number change is 3.11%.

For `COc1cc(COC(=O)c2cnc(C)cn2)c(OC)cc1Br`, the Potency is 0.517 µM (active) and the cell number change is 4.62%.

Turning to `O=C(NCCN1CCOCC1)c1sc2ccccc2c1Cl`, the “lipid storage change, negative = inhibition” value was -5.29% (inactive) and the cell number change is -1.8%.

`N=c1c(C(=O)NCC2CCCO2)cc2c(=O)n3ccccc3nc2n1C1CCCCC1` (configuration not stated): the result was inactive and the cell number change amounted to -7.39%.
